Luc counter – blocks Kinase-Glo luciferase, a counter-screen artifact; Potency, µM (doses to about 38.3 µM), inactives show at the highest dose activity change, negative = inhibition, most hits filed as inhibitors; AID 1379; Kinase-Glo luciferase, ATP luminescence, 8 min; 0.28% of 200,000 active; Q27757; also: % is scaled to controls: 0 for no effect and ±100 for the full control effect; nearly all actives have a fitted effect of over 60% in size
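Substrate mix (final 50 mM imidazole pH 7.2, 50 mM KCl, 7 mM MgCl2, 10 uM ATP, 0.01% Tween 20, 0.05% BSA) plus pin-tool compound, then Kinase-Glo detection mix; 8 min ambient, luminescence read.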
Rab9 prom act – activators of Rab9 promoter; Huh7 Rab9 promoter-luciferase reporter, luminescence, 24 h; Potency, µM (highest dose often 9.22 µM), for inactives: at the highest dose activation, negative = inhibition, hits mostly activators; 2.8% of 320,000 active; AID 485297; also: % of control where 0% means no effect; nearly all actives have a fitted effect of over 60% in size
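Promoter activation is measured as luciferase luminescence in Huh7 cells stably transfected with a Rab9 promoter–luciferase construct, following 24 h compound exposure at 37 °C and 10 min reagent incubation at ambient temperature.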
ELG1 genotox – genotoxicity induction in ELG1-luciferase HEK293T cells. HEK293T ELG1-luciferase reporter, luminescence, 16 h. Potency, µM (highest dose often 46 µM), without a hit: at the highest dose activity change, positive = activation, usual class: activators. 1.3% of 330,000 active; also: % of control where 0% means no effect; nearly all actives have a fitted effect of over 60% in size
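Quantitative HTS format in 1536-well plates. HEK293T ELG1-luciferase reporter cells receive test compound and are incubated 16 hr at 37 °C, 5% CO2; ONE-Glo added, 30 min room temperature, then luminescence read.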
FLuc modulator – inhibits or activates purified firefly luciferase, miR-21 counter-screen. purified FLuc, Km substrates, luminescence inhibition. 6.9% of 360,000 active. Potency, µM (doses to about 57.5 µM), inactives show at the highest dose activity change, negative = inhibition, hits mostly inhibitors. P08659;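 also: plate controls were vehicle for no effect and reference inhibitor for full effect; nearly all actives have a fitted effect of over 55% in size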
Target sequence (P08659 whole entry, looked up): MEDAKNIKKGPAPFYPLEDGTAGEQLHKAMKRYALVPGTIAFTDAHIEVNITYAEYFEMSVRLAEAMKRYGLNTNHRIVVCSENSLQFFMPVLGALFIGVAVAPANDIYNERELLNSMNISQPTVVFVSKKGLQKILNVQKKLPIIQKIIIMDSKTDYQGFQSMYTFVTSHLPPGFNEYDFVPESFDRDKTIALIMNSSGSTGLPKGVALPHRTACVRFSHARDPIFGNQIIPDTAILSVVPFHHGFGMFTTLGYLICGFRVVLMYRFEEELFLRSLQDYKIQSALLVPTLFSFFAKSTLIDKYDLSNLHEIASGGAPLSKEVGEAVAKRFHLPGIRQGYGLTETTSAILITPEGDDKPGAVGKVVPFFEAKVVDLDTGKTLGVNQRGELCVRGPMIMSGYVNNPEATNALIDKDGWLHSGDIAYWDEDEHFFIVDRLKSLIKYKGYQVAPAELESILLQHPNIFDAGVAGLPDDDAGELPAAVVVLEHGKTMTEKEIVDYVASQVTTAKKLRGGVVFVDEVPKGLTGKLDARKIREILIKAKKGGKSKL
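Purified P. pyralis luciferase (10nM final) with 10uM D-luciferin and 10uM ATP (Km levels) in 50mM Tris acetate pH 7.5, 10mM Mg acetate, 0.01% Tween-20, 0.05% BSA; qHTS 6-point titration, ~60 µM downward; luminescence read.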
SMN2 splice enh – SMN2 splice variant enhancement; HEK293 SMN2-luciferase splicing reporter, luminescence, 30-36 h; Potency, µM (series often up to 46.1 µM), for inactives: at the top dose activity change, positive = activation, most hits filed as activators; 2.8% of 210,000 active; AID 1458; also: % of control where 0% means no effect; nearly all actives have a fitted effect of over 55% in size
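HEK293 cells carry an SMN2 minigene-luciferase reporter in which exon 7 inclusion puts luciferase in frame. Cells were seeded at 2000 cells/well, attached for 10-12 hours, then exposed to compounds for 30-36 hours at 37C before ONE-Glo luminescence.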
NPC1 promoter act – activates the NPC1 promoter; Huh7 NPC1 promoter luciferase reporter, 24 h; Potency, µM (titrated, usually from 9.22 µM), without a hit: top-dose activation, hits mostly activators; 2.4% of 320,000 active; AID 485313; also: % of control where 0% means no effect; nearly all actives have a fitted effect of over 60% in size
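Readout is luciferase luminescence, reflecting NPC1 promoter activation in stably transfected Huh7 cells after 24 h compound exposure at 37 °C in reduced-serum medium with 10% FBS.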
The depositor's hits bear a star. A selection: hits, their analogues and other compounds. The true share with any hit is near 7.4%. Calls follow the shape of the dose curve; as a rule, active = well fitted curve in the direction sought with a large enough effect; inconclusive = small, poorly fitted or top-dose-only effect, or another doubt; inactive = no such curve, though single readings can be large; an effect the other way counts as inactive or inconclusive. Potency is read from the fitted curve at half-maximal effect.

For O=C(O)CN(C1CCCCC1)S(=O)(=O)c1ccc(F)cc1 the results were Luc counter -2%, Rab9 prom act -4%, ELG1 genotox -1%, FLuc modulator -2%, SMN2 splice enh 6% and NPC1 promoter act -3%.
O=C(CSc1nnc2ccccn12)NCc1ccc2c(c1)OCO2 was read as Luc counter -4%, Rab9 prom act -8%, ELG1 genotox 4%, FLuc modulator 7%, SMN2 splice enh -9% and NPC1 promoter act -1%.
Screening Cc1ccc2nc3c(c(N)c2c1)CCN3c1ccccc1 returned Luc counter 2%, Rab9 prom act 2%, ELG1 genotox 0%, FLuc modulator 19µM*, SMN2 splice enh -48% and NPC1 promoter act 17%.
Screening CCc1ccc(-n2nc(C)c3c(C)cc(=O)n(CC(=O)Nc4ccc(OC)c(OC)c4)c32)cc1 returned FLuc modulator -2%.
COc1cc([N+](=O)[O-])ccc1NC(=O)Nc1ccc2c(c1)OCCO2 was read as Luc counter 1%, Rab9 prom act inconclusive, ELG1 genotox 3%, FLuc modulator 6.7µM*, SMN2 splice enh 8% and NPC1 promoter act 5%.
Screening c1ccc(-c2nnc(CSc3nncs3)o2)cc1 returned Luc counter 0%, Rab9 prom act 25%, ELG1 genotox 23µM*, FLuc modulator inconclusive, SMN2 splice enh inconclusive and NPC1 promoter act 28%.
`COc1cc(C(=O)N/N=C/c2ccc(OC(=O)c3ccccc3Cl)c(OC)c2)ccc1O` gave Rab9 prom act -11%, ELG1 genotox -3%, FLuc modulator inconclusive and NPC1 promoter act 1%.
For O=C(CSc1ncn[nH]1)c1cc2ccccc2o1 the results were Luc counter 0%, Rab9 prom act 19%, ELG1 genotox 3%, FLuc modulator inconclusive, SMN2 splice enh -2% and NPC1 promoter act -3%.
For CCC(=O)N(C)/C=C1\Sc2ccccc2C1=O the results were Luc counter -13%, Rab9 prom act 9%, ELG1 genotox 4%, FLuc modulator 11µM*, SMN2 splice enh 4% and NPC1 promoter act -6%.
For O=C(N/N=C1\C(=O)c2cccc3cccc1c23)c1ccc(O)cc1 the results were Luc counter -1%, Rab9 prom act 21%, ELG1 genotox 3%, FLuc modulator 2.1µM*, SMN2 splice enh 23% and NPC1 promoter act 0%.
For CN(C)S(=O)(=O)c1ccc(/C(O)=C2/C(=O)C(=O)N(Cc3cccnc3)C2c2cccs2)cc1 (stereo not drawn) the results were Rab9 prom act 3%, ELG1 genotox 0%, FLuc modulator -7% and NPC1 promoter act -3%.
Screening COc1cc(N=Nc2c(O)c3ccccc3[nH]c2=O)c(OC)cc1N=Nc1ccccc1 returned Rab9 prom act -1%, ELG1 genotox -4%, FLuc modulator 15µM* and NPC1 promoter act 3%.
`O=C(Cn1cc([N+](=O)[O-])cn1)N1CCN(Cc2ccc3c(c2)OCO3)CC1` gave Rab9 prom act -3%, ELG1 genotox -5%, FLuc modulator 3% and NPC1 promoter act 1%.
O=C(COC(=O)c1cc[n+]([O-])cc1)Nc1ccc([N+](=O)[O-])cc1 was read as Luc counter 1%, Rab9 prom act -2%, ELG1 genotox -6%, FLuc modulator -2%, SMN2 splice enh -3% and NPC1 promoter act -8%.
For NC(=S)NNC(=O)c1cccc(Br)c1 the results were Luc counter 0%, Rab9 prom act -4%, ELG1 genotox 0%, FLuc modulator 5%, SMN2 splice enh 24% and NPC1 promoter act -6%.
Screening COc1ccc(CN2CCNC(=O)C2CC(=O)NCC2CCOCC2)c(F)c1 (stereo not drawn) returned Rab9 prom act 3%, ELG1 genotox 0%, FLuc modulator 2% and NPC1 promoter act -7%.
CCc1ccc(NC(=O)COc2cccc(-n3cnnn3)c2)cc1 was read as Rab9 prom act -3%, ELG1 genotox 4%, FLuc modulator 19µM* and NPC1 promoter act -2%.
CCc1c(C)nc(SCC(N)=O)c(C#N)c1C was read as Luc counter -2%, Rab9 prom act 7%, ELG1 genotox 0%, FLuc modulator 4%, SMN2 splice enh 2% and NPC1 promoter act 0%.
